Test results published in PubChem BioAssay AID1445 (SRMLSC, 2008).
Screen size: about 220,000 compounds; about 910 (0.41%) were called active.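 Rule for the calls: active = primary inhibition above the hit cutoff, then over 50% inhibition at one or more dose response concentrations (cut at about 23% in these data, passing the limit was not always enough); inconclusive = conflicting primary data, or primary hits not chosen for dose response; inactive = low primary inhibition, or under 50% at every dose.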 What follows is part of a selection rich in actives, with near analogues and random picks from the rest. Entries with a potency or affinity are not part of this list.

biological target: Aminopeptidase N (Plasmodium falciparum (isolate 3D7)) (UniProt O96935); experiment: malaria alanyl aminopeptidase activity blockers – biochemical, fluorogenic H-Leu-NHMec substrate, 1536-well (AID 1445); settings: recombinant M1AAP, H-Leu-NHMec fluorogenic kinetic assay; at 30 µM, stronger effect = higher value unless noted;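 note: plate controls were DMSO full reaction for no effect and no enzyme background for full effect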
Sequence (O96935 whole entry, looked up): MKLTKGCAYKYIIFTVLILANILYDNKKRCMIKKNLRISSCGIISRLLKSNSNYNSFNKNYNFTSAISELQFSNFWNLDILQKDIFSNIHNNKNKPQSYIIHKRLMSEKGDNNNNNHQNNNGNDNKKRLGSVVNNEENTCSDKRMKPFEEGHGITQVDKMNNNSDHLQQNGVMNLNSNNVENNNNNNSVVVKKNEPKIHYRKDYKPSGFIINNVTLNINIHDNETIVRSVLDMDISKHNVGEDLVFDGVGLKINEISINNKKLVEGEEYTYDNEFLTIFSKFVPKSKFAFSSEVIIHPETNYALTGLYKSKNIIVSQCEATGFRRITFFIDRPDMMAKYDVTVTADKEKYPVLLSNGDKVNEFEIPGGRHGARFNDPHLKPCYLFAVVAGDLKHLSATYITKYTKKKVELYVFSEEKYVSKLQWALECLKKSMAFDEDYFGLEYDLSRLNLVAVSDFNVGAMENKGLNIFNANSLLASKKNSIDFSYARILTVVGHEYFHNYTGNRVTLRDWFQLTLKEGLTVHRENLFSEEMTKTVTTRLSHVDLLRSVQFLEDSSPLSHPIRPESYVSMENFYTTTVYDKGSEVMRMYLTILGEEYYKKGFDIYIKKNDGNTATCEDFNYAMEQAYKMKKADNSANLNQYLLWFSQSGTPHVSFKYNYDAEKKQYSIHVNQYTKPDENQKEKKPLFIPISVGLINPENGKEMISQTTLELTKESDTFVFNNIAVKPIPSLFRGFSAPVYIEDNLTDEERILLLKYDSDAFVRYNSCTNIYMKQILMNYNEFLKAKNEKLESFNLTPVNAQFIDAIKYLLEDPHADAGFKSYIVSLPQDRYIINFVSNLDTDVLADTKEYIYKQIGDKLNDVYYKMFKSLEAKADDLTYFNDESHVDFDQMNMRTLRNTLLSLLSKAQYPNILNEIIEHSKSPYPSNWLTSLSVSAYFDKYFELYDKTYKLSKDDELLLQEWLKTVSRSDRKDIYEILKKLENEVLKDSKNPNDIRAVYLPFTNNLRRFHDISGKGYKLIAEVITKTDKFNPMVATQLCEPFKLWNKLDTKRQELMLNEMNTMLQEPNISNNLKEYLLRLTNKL

SMILES	inhibition
Cc1cc2nc3c(nc2cc1C)C(O)=C3O	20.8% (inactive)
CCC(C)NCCCCOc1cc(C)cc(C(C)C)c1 (centres undefined)	3.28% (inactive)
COC(=O)c1cc(O)c(O)c(O)c1	6.36% (inactive)
COc1ccc(C2c3c(-c4ccccc4)n[nH]c3C(=O)N2c2ccc(C(=O)O)cc2)cc1 (centres undefined)	5.67% (inactive)
COc1ccc(C2=C/C(=C\c3ccc(OC(C)=O)cc3)C(=O)O2)cc1	-2.13% (inactive)
CCOc1c(OC(C)=O)ccc(/C=C2\N=C(SCC)SC2=O)c1[N+](=O)[O-]	9.88% (inactive)
CCCCN(C)C1=Nc2cccc3cccc1c23	26.3% (active)
O=c1[nH]c2ccc(NS(=O)(=O)c3ccc(Cl)cc3)cc2[nH]1	7.26% (inactive)
O=C(COc1ccc(Cl)cc1)NNC(=O)c1cccnc1	3.11% (inactive)
CC(=O)N1CCN(C(C)=O)C1c1ccccc1	4.82% (inactive)
CCOC(=O)c1c(C)oc2ccc(NS(=O)(=O)c3cccs3)cc12	17.3% (inactive)
O=C(Nc1ccccn1)c1cccs1	3.97% (inactive)
CC1=NN(c2nc(-c3ccc(C)cc3)cs2)C(=O)C1N=Nc1cccc(O)c1 (centres undefined)	6.79% (inactive)
Cc1cccc(N(CC(=O)NC(C)(C)C)C(=O)CS(=O)CC(=O)Nc2ccc3c(c2)OCO3)c1 (centres undefined)	3.73% (inactive)
COC(=O)CC[C@@H](C(=O)O)N1C(=O)c2ccccc2C1=O	1.27% (inactive)
CS(=O)(=O)N1CCN(c2ccc(NC(=S)NC(=O)c3ccccc3[N+](=O)[O-])cc2)CC1	2.8% (inactive)
CCn1nnnc1NCc1ccc(N2CCCC2)cc1	5.58% (inactive)
CC(C(=O)c1c[nH]c(C(=O)N=CN(C)C)c1)c1ncc(C(F)(F)F)cc1Cl (centres undefined)	0.78% (inactive)
CC(C)C[C@H](NC(=O)c1nc[nH]c1C(=O)N[C@@H](CC(C)C)C(=O)OC(C)(C)C)C(=O)OC(C)(C)C	-5.44% (inactive)
FC(F)(F)c1ccc(Oc2ccccc2Cl)nc1	2.42% (inactive)
CN(C)c1ccc(NC(=O)c2sc(SCC(=O)Nc3ccc(Br)cc3)nc2N)cc1	4.44% (inactive)
O=C(NCc1ccccc1)C1CCN(C(=O)NCc2ccccc2)CC1	17.5% (inactive)

SMILES	inhibition
CC1CN(Cc2c(O)ccc3c2oc(=O)c2ccccc23)CC(C)O1 (centres undefined)	4.75% (inactive)
O=S(=O)(Nc1nc2ccccc2nc1Nc1ccc2c(c1)OCCO2)c1cccs1	47.2% (active)
O=C1OC(c2cccs2)=N/C1=C\c1ccc(-c2ccccc2Cl)o1	15.5% (inactive)
O=c1c2cc(NC(=S)NC3CC3)ccc2nc2n1CCCCC2	-0.67% (inactive)
CCOc1ccc2nc(NC(=O)CSc3ccccc3)sc2c1	8.9% (inactive)
CCOC(=O)C1=C(O)/C(=C/c2ccc(OCC(=O)O)c(OC)c2)SC1=Nc1ccc(OCC)cc1	13.2% (inactive)
O=C(Cc1ccc(Br)cc1)N/N=C/c1ccc(-c2cccc(C(=O)O)c2)o1	14.3% (inactive)
O=C(CNC(=S)N(Cc1ccccc1)Cc1cccnc1)NCCc1ccccc1	-4.94% (inactive)
CCOc1ccc(-n2c(C)cc(/C=C3/C(=N)N4C(=NC3=O)SN=C4S(C)(=O)=O)c2C)cc1	21.4% (inactive)
Cc1ccc(NC(=O)NC2=NN(c3ccccc3)C(=O)/C2=C2/CCCN2C)cc1	8.56% (inactive)
COc1cc(Cl)c(C)cc1NC(=O)c1ccc2c(SCC(=O)O)c3c(nc2c1)CCCC3	39.2% (inactive)
COc1cccc(NC(=O)COc2ccccc2C(N)=O)c1	-6.65% (inactive)
N#CC(C#N)=C1C=CC=CN1/C(=C\c1ccco1)C(=O)c1ccc(Cl)cc1	17.2% (inactive)
CCC1=NN2C(=N)/C(=C\c3cccn3-c3ccc(Br)cc3)C(=O)N=C2S1	4.13% (inactive)
CCN=C1SC(CC(=O)NCCc2ccc(OC)c(OC)c2)C(=O)N1CC (centres undefined)	-3.87% (inactive)
COC(=O)c1cccc(NC(=O)C2COc3ccccc3O2)c1C (centres undefined)	3.13% (inactive)
Cc1ccc(C)c(N(C)C(=O)c2cc3c(=O)[nH]c4ccc(C)cc4c3s2)c1	-2.28% (inactive)
CCC(=O)N1CCCn2c1nc1ccccc12	0.87% (inactive)
Cc1ccc(N(CC(=O)NC(C)(C)C)C(=O)CS(=O)CC(=O)Nc2ccc3c(c2)OCO3)cc1 (centres undefined)	8.92% (inactive)
CC(=O)Nc1ccc(NC(=O)c2ccccc2S(=O)(=O)c2ccccc2[N+](=O)[O-])cc1	6.51% (inactive)
CN(C)C1=NC(=O)/C(=C\c2ccccc2)S1	3.5% (inactive)
CC(=O)Nc1ccc(OCC(O)Cn2c(CO)nc3ccccc32)cc1 (centres undefined)	6.49% (inactive)

SMILES	inhibition
Cc1ccccc1NC(=O)c1ccccc1O	12.9% (inactive)
CCOc1ccccc1NC(=S)N1CCCc2ccccc21	2.13% (inactive)
CCOC(=O)CSc1nc(C)c2cccc(C)c2n1	0.76% (inactive)
O=C1NCC(COCc2ccco2)O1 (centres undefined)	-4.49% (inactive)
Cc1oc(-c2cccs2)nc1CN1CC[C@@](O)(c2ccccc2)[C@H]2CCCC[C@@H]21	4.34% (inactive)
Cc1ccc(OCc2ccc(C(=O)Nc3nc4ccccc4n3Cc3ccccc3)o2)c([N+](=O)[O-])c1	4.13% (inactive)
COc1ccc(/C=C/C(=O)NC(=S)Nc2ccc(N3CCN(C(C)=O)CC3)cc2)cc1	6.43% (inactive)
CCOc1ccccc1Nc1nnc(SCC(=O)Nc2ccc3[nH]c(=O)[nH]c3c2)s1	1.06% (inactive)
CCOC(=O)N1CCN(C(=O)c2ccc3c(c2)ncn3C2CCCC2)CC1	2.32% (inactive)
CN1CCN(C(=O)CCNC(=O)Cn2ccc3ccccc3c2=O)CC1	2.23% (inactive)
Cc1ccc(-c2nc3ncccc3o2)cc1NC(=S)NC(=O)c1ccco1	4.38% (inactive)
COc1ccc(NC(=O)c2oc3ccccc3c2NC(=O)C(C)(C)C)cc1	6.73% (inactive)
O=C(Cn1nnc(-c2ccccc2)n1)N/N=C/c1cccc([N+](=O)[O-])c1O	7.92% (inactive)
C=CCOc1c2ccc(C(=O)NCc3ccc(OC)cc3)cc2nn1C	15.3% (inactive)
Cc1ncc(CO)c(/C=N/NC(=O)c2ccc(O)cc2)c1O	7.46% (inactive)
Cn1nnnc1Sc1ccc([N+](=O)[O-])cc1Cl	4.02% (inactive)
CN1CCN(Cc2c(O)c(Cl)cc3c(-c4ccccc4)cc(=O)oc23)CC1	19.7% (inactive)
O=C(/C=C/c1cccc([N+](=O)[O-])c1)NCc1ccc2c(c1)OCO2	6.01% (inactive)
CCC(C)NC(=O)COC(=O)c1csc2c1CCCC2 (centres undefined)	7.63% (inactive)
COc1ccc(S(=O)(=O)N2CCC(NC(=O)C(Cc3cccc(OC)c3OC)NC(C)=O)CC2)cc1 (centres undefined)	12.2% (inactive)
